In PubChem BioAssay (NCATS):
Inconclusive results are not listed. Values without a mark were called inactive. Calls of active or inactive are those of the source. The call rests on the fitted dose curve; in most records, active means well fitted inhibition curve with a large enough effect; inconclusive means small, poorly fitted or top-dose-only effect; inactive means no such curve, though single readings can be large or run the other way.

Target: Papain (Carica papaya) (UniProt P00784)
Assay: Primary qHTS assay for inhibitors of the protease papain (AID 1645873);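 further: papain turnover of Z-FR-AMC read as the AMC fluorescence gain over 10 min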
Settings: papain Z-FR-AMC cleavage, AMC fluorescence; series mostly up to 49.8 µM; activity change, negative = inhibition: at the top concentration
On the % scale 0 is the no-effect control and ±100 the full control effect.

Sequence of Papain (Carica papaya) (P00784 whole entry, looked up): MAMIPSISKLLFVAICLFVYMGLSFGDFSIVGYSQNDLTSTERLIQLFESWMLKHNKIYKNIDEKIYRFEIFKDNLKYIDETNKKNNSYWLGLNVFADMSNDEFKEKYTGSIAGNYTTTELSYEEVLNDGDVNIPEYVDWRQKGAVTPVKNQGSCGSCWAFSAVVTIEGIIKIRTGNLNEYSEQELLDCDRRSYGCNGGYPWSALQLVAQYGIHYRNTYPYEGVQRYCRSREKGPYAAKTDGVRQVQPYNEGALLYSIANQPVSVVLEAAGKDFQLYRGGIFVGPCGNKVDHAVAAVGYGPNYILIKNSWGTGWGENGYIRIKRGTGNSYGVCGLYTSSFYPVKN

| SMILES | activity change, negative = inhibition [%] | Potency |
| --- | --- | --- |
| C[C@@H](N)Cc1cnc[nH]1 | 41.9 | – |
| C[N+]1(C)C2CCC1CC(OC(=O)C(CO)c1ccccc1)C2 (configuration not stated) | – | inactive |
| C=CCN1CC[C@]23CCCCC2[C@H]1Cc1ccc(O)cc13 (some centres not stated) | -1.71 | – |
| NC(CP(=O)(O)O)C(=O)O (configuration not stated) | 2.97 | – |
| CCCN(CCC)[C@@H]1CCc2ccc(O)cc2C1 | -7.11 | – |
| NC(CCP(=O)(O)O)C(=O)O (configuration not stated) | -5.31 | – |
| NC1CC1c1ccccc1 (configuration not stated) | -9.81 | – |
| CC(C)NC(C)Cc1ccc(I)cc1 (configuration not stated) | 5.31 | – |
| CN1C2CCC1CC(OC(=O)c1cc(Cl)cc(Cl)c1)C2 (configuration not stated) | -8.73 | – |
| NC1CCc2cc(O)c(O)cc2C1 (configuration not stated) | 7.65 | – |
| CN[C@@H]1C[C@@H](c2ccc(Cl)c(Cl)c2)c2ccccc21 | 47.6 | – |
| COc1cc(C(O)CN)ccc1O (configuration not stated) | 1.53 | – |
